21 molecules from the supplement of paper PMC7156485 can be followed below.

Common to all, as to conditions: concentration: 10 µM; 24 h
The test system of assay [1] is HCC1569. In words: cell number relative to DMSO (% of DMSO); higher = more cells (less growth inhibition / toxicity). A digest of the protocol: (§1)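 Compounds were applied at 10 µM for 24 h at 37 °C, in triplicate, to HCC1569 and TDF cells. The cells were then fixed and stained for H1.0, and nuclei were counterstained with DAPI. Nuclear H1.0 intensity or cell number is reported relative to the plate control as a percent, taking the median of replicates. Smoothing for positional effects was applied to HCC1569 values only.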

Assay [2] has as its system TDF. The description is as above. Summed up:
as §1

Assay [3] has as its system TDF. In words: H1.0 immunofluorescence intensity relative to DMSO (% of DMSO); higher = stronger H1.0 induction, active = 120 or more. Summed up:
as §1

In assay [4] the test system is HCC1569. In words: H1.0 immunofluorescence intensity relative to DMSO (% of DMSO); higher = stronger H1.0 induction, active = 140 or more. A digest of the protocol:
as §1

± gives the standard deviation of the averaged measurements.
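For H1.0 immunofluorescence intensity relative to DMSO in this document: TDF is a line of transformed human dermal fibroblasts of mesenchymal origin.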
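For cell number relative to DMSO in this document: TDF denotes transformed human dermal fibroblasts of mesenchymal origin.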

As to `Cc1ccc2c(c1)C1(CCN(CCc3nc(-c4ccccc4)oc3C)CC1)OC(=O)N2`, the cell number turned out to be 85.9 with HCC1569 [1] and 91.1 with TDF [2]. Also, the H1.0 immunofluorescence intensity with TDF [3] was 107 (inactive); in the assay with HCC1569 [4], 123 (inactive).
For `CC1C=CC=CCCC=CC=CC=CC=CC(OC2OC(C)C(O)C(N)C2O)CC2OC(O)(CC(O)C(O)CCC(O)CC(O)CC(O)CC(=O)OC(C)C(C)C1O)CC(O)C2C(=O)O` (centres undefined) [Nystatin], the cell number in the assay with HCC1569 [1] stood at 101; in the assay on TDF [2] it was 105. Further, the H1.0 immunofluorescence intensity with TDF [3] is 103 (inactive); in the assay with HCC1569 [4], 104 (inactive).
As to `CCCC[N+]1(C)C2CC(OC(=O)C(CO)c3ccccc3)CC1C1OC12.[Br-]` (single isomer, unassigned; (-)) [(-)-Scopolamine,n-Butyl-, bromide], the cell number in the assay with HCC1569 [1] was 101; in the assay with TDF [2], 106. For the same molecule, the results for the H1.0 immunofluorescence intensity in the assay with TDF [3] and in the assay on HCC1569 [4] were 96 (inactive) and 109 (inactive), respectively.
For `CC1CCC2C(C)C(=O)OC3OC4(C)CCC1C32OO4` (centres undefined) [Artemesinin] the same measures were 102 ± 2.5, 97.4 ± 2.2, 95.9 (inactive) and 116 (inactive).
For `O=C1Nc2ccc3ncsc3c2C1=Cc1cnc[nH]1` [PKR Inhibitor], the cell number amounted to 61.1 in the assay with HCC1569 [1] and 17 in the assay with TDF [2]. Moreover, the H1.0 immunofluorescence intensity was 112 (inactive) in the assay on TDF [3] and 136 (inactive) in the assay with HCC1569 [4].
The like results for `O=C(O)c1nn(Cc2ccc(Cl)cc2Cl)c2ccccc12` [Lonidamine] were, in that order, 107, 96.2, 94.3 (inactive) and 92.3 (inactive).
As to `C[C@]12CC[C@@H](O)C[C@@H]1CC[C@@H]1[C@@H]2CC[C@]2(C)[C@@H](O)CC[C@@H]12` [5alpha-Androstane-3alpha,17beta-diol], the cell number in the assay with HCC1569 [1] was 103; in the assay on TDF [2] it was 104. Also, the H1.0 immunofluorescence intensity with TDF [3] is 97.3 (inactive); in the assay on HCC1569 [4], 88.8 (inactive).
Take `O=c1[nH]c2ccccc2n1CCCN1CCC(n2c(=O)[nH]c3cc(Cl)ccc32)CC1` [Domperidone]: the figures for the cell number in the assay on HCC1569 [1] and in the assay on TDF [2] were 97.7 and 98.7, respectively. The values for the H1.0 immunofluorescence intensity with TDF [3] and with HCC1569 [4] were 94.7 (inactive) and 109 (inactive), respectively.
Consider `Cl.Oc1ccc2c3c1OC1c4[nH]c5ccccc5c4CC4(O)C(C2)N(CC2CC2)CCC314` (centres undefined) [Naltrindole hydrochloride], for which the values for the cell number with HCC1569 [1] and with TDF [2] were 101 and 99.3, respectively. Also, the H1.0 immunofluorescence intensity in the assay on TDF [3] was 96.4 (inactive); in the assay on HCC1569 [4], 114 (inactive).
As for `Cc1c(C(=O)Nc2cccc(C(F)(F)F)c2)cc(-c2ccccc2)n1CCCN1CCOCC1`, the cell number in the assay with HCC1569 [1] was found to be 92.8; in the assay with TDF [2], 94.3. Also, the H1.0 immunofluorescence intensity in the assay on TDF [3] is 95 (inactive); in the assay with HCC1569 [4], 115 (inactive).
On to `Cl.Clc1cc(I)cc(Cl)c1NC1=NCCN1` [p-Iodoclonidine hydrochloride], for which the cell number in the assay with HCC1569 [1] worked out at 102; in the assay on TDF [2] it was 101. The H1.0 immunofluorescence intensity in the assay on TDF [3] is 94.9 (inactive); in the assay on HCC1569 [4], 85.2 (inactive).
For `Nc1ccc(CCN2CCN(c3cccc(C(F)(F)F)c3)CC2)cc1`, the cell number turned out to be 95.1 with HCC1569 [1] and 98.9 in the assay on TDF [2]. Further, the H1.0 immunofluorescence intensity in the assay with TDF [3] was 99.4 (inactive); in the assay with HCC1569 [4], 107 (inactive).
Take `COc1ccc2c3c1OC1C(=O)CCC4(O)C(C2)N(CC2CC2)CCC314.Cl` (single isomer, unassigned; (-)) [(-)-3-Methoxynaltrexone hydrochloride]: the cell number in the assay with HCC1569 [1] is 104; in the assay with TDF [2] it was 109. Further, the results for the H1.0 immunofluorescence intensity with TDF [3] and in the assay with HCC1569 [4] were 88.4 (inactive) and 86.7 (inactive), respectively.
The like results for `Nc1ncnc2c1ncn2C1OC(COP(=O)(O)CP(=O)(O)OP(=O)([O-])[O-])C(O)C1O.[Li+].[Li+]` (stereo not drawn) [alpha,beta-Methylene adenosine 5'-triphosphate dilithium] were, in that order, 102, 109, 87.9 (inactive) and 96.4 (inactive).
For `CCC(C(N)=O)N1CCCC1=O` (centres undefined) [Levetiracetam] the same measures were 102, 105, 95.2 (inactive) and 101 (inactive).
On to `Cc1cccc(C)c1NC1=NCCCS1` [Xylazine], for which the cell number in the assay with HCC1569 [1] and with TDF [2] was 106 each time. For the same molecule, the results for the H1.0 immunofluorescence intensity in the assay on TDF [3] and in the assay on HCC1569 [4] were 95.4 (inactive) and 106 (inactive), respectively.
As to `COc1cc(CC(C)N)c(OC)cc1I.Cl` (racemic), the results for the cell number with HCC1569 [1] and with TDF [2] were 101 and 109, respectively. Further, the H1.0 immunofluorescence intensity was 91.3 (inactive) in the assay with TDF [3] and 88.9 (inactive) in the assay on HCC1569 [4].
Regarding `NC(N)=Nc1ccc2[nH]c3c(c2c1)CC1(O)C2Cc4ccc(O)c5c4C1(CCN2CC1CC1)C3O5.O=C(O)C(F)(F)F.O=C(O)C(F)(F)F` (centres undefined) [Guanidinyl-naltrindole di-trifluoroacetate], the figures for the cell number with HCC1569 [1] and in the assay on TDF [2] were 93.6 and 83.5, respectively. For the same molecule, the H1.0 immunofluorescence intensity in the assay with TDF [3] is 104 (inactive); in the assay on HCC1569 [4], 115 (inactive).
The like results for `C[N+](C)(C)CCOC(=O)CBr.[Br-]` [Bromoacetylcholine bromide] were, in that order, 98.5, 122, 87.8 (inactive) and 85.7 (inactive).
With `COC12CC(COC(=O)c3cncc(Br)c3)CN(C)C1Cc1cn(C)c3cccc2c13` (centres undefined) [Nicergoline], the cell number in the assay with HCC1569 [1] turned out to be 104; with TDF [2], 102. Further, the H1.0 immunofluorescence intensity in the assay on TDF [3] was 92.9 (inactive); with HCC1569 [4] it was 102 (inactive).
With `CCC1=CC2CN3CCc4c([nH]c5ccccc45)C(C(=O)OC)(C2)C13` (centres undefined) [Catharanthine], the results for the cell number in the assay on HCC1569 [1] and in the assay on TDF [2] were 104 and 94.7, respectively. Further, the results for the H1.0 immunofluorescence intensity in the assay on TDF [3] and with HCC1569 [4] were 102 (inactive) and 92.1 (inactive), respectively.
